# Test results taken from PubChem BioAssay (EPA / NIEHS).
# The source made the active and inactive calls. How the source made its calls: active means hit-call score of the fitted dose curve at least 0.9, where 1 is the maximum; inactive means score below 0.9.
# Read-out: Cytochrome P450 7A1 (Homo sapiens) (UniProt P22680)
# Assay: LTEA_HepaRG_CYP7A1: Life Technologies and Expression Analysis (LTEA) Assay for Cytochrome P450 7A1 (CYP7A1) using HepaRG (AID 2283496)
# Conditions: mRNA level, 48 h; actives raise or lower the signal
# Method in brief: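 HepaRG cells plated 48 h, then switched to serum-free induction medium and exposed in duplicate for 48 h to 8-point half-log series from 100 uM in 0.5% DMSO. CYP7A1 mRNA by qRT-PCR (TaqMan), normalized to ACTB/GAPDH/POLR2A; bidirectional fit versus DMSO.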
SMILES,AC50,outcome
COc1cc2c(c(OC)c1OC)-c1ccc(OC)c(=O)cc1[C@@H](NC(C)=O)CC2,0.095 µM (active),
CCn1nc(C)c2c1C(=O)NCC(c1ccc(O)cc1)=N2,,inactive
CCCCCCCCCC,,inactive
O=C(O)c1ccc2c(c1)nc(C(=O)NC1CCN(C3CC3)CC1)n2Cc1cc(-c2ccc(Cl)s2)on1,,inactive
Nc1ccn([C@@H]2O[C@H](CO)[C@@H](O)[C@@H]2O)c(=O)n1,,inactive
NC(=O)NN=Cc1ccc([N+](=O)[O-])o1,13.6 µM (active),
OC(Cn1cncn1)(Cn1cncn1)c1ccc(F)cc1F,,inactive
OCc1ccccc1,,inactive
NNC(=O)c1ccncc1,,inactive
CCc1ccc(O)c(C(C)(C)C)c1,,inactive
CCOC(N)=O,,inactive
CC(C)CCCCCCOC(=O)C1CCCCC1C(=O)OCCCCCCC(C)C (centres undefined),,inactive
c1ccc(C(O[C@@H]2CCCN(CCc3ccc4c(c3)OCO4)C2)c2ccccc2)cc1,83.6 µM (active),
CC(C)C(=O)Nc1ccc([N+](=O)[O-])c(C(F)(F)F)c1,67.6 µM (active),
NC(=O)N(O)[C@@H]1COc2cc(OCc3ccccc3)ccc21,,inactive
O=c1[nH]cnc2c1ncn2[C@H]1CC[C@@H](CO)O1,,inactive
NC(N)=O,,inactive
COCc1nnc(-c2ccc[n+]([O-])c2)n1-c1c(Cl)c(Cl)cc2[nH]c(=O)c(=O)[nH]c12,,inactive
OC[C@H]1O[C@@H]2O[C@H]3[C@H](O)[C@@H](O)[C@@H](O[C@H]4[C@H](O)[C@@H](O)[C@@H](O[C@H]5[C@H](O)[C@@H](O)[C@@H](O[C@H]6[C@H](O)[C@@H](O)[C@@H](O[C@H]7[C@H](O)[C@@H](O)[C@@H](O[C@H]1[C@H](O)[C@H]2O)O[C@@H]7CO)O[C@@H]6CO)O[C@@H]5CO)O[C@@H]4CO)O[C@@H]3CO,,inactive
